Source: PubChem BioAssay (NCATS)
Where “and” joins values, the source holds several entries; their conditions need not be identical. Equal values may be shown once. Results filed as inconclusive are left out. Calls of active or inactive are those of the source. Unless noted, the call rests on the fitted dose curve; in most records, active means well fitted curve in the direction sought with a large enough effect; inconclusive means small, poorly fitted or top-dose-only effect, or another doubt; inactive means no such curve, though single readings can be large; an effect the other way counts as inactive or inconclusive.

How the values were obtained:
[1] = target: Cellular tumor antigen p53 (Homo sapiens) (UniProt P04637); assay: Primary qHTS for small molecule compounds that upregulate eGFP-tagged delta133p53alpha (in N-terminal) cells. (AID 2060322); settings: NCI-H358 eGFP-delta133p53alpha fluorescence, 24 h; activation: hits give high values;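 further: cells pre-induced with doxycycline then dosed without doxycycline; series mostly up to about 56 µM; 0% = DMSO vehicle and 100% = reference activator; nearly all actives have a fitted effect of over 75% in size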
Outline: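 NCI-H358 cells pre-induced 24 h with 10 ng/ml doxycycline for eGFP-delta133p53alpha, plated dox-free and exposed 24 h at 37C to titrated compounds. Fixed, Hoechst-stained; gated GFP peak intensity by laser scanning cytometry, normalized to DMSO (0%) and 57.5 uM 5-azacytidine (100%).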

[2] = target: Cellular tumor antigen p53 (Homo sapiens) (UniProt P04637); assay: Primary qHTS for small molecule compounds that upregulate eGFP-tagged delta133p53alpha (in C-terminal) cells. (AID 2060324);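 further: 0% = DMSO wells and 100% = 57.5 µM 5-azacytidine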
Outline: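 Doxycycline (100 ng/ml, 24 h) first induced the eGFP fusion in NCI-H358 C-terminal-tag cells. Washed-out cells then received titrated compounds for 24 h at 37 °C before paraformaldehyde fixation, Hoechst staining and cytometric GFP quantification.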

[3] = target: Aldehyde dehydrogenase, mitochondrial (Homo sapiens) (UniProt P05091); assay: qHTS for Inhibitors of the Aldehyde Dehydrogenase Family (ALDH2) Validation screens (AID 2061302; active means well fitted inhibition curve with a large enough effect; title and protocol of this record describe different tests;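 further: plate controls were DMSO vehicle for no effect and maximal DPI positive control response for full effect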)
[4] = target: Retinaldehyde dehydrogenase 3 (Homo sapiens) (UniProt P47895); assay: qHTS for Inhibitors of the Aldehyde Dehydrogenase Family (ALDH1A3) Validation screen (AID 2061312); further: on the % scale 0 is the no-effect control and ±100 the full control effect; nearly all actives have a fitted effect of over 45% in size

Sequence of Cellular tumor antigen p53 (Homo sapiens) (P04637 whole entry, looked up, the tested form may be a part): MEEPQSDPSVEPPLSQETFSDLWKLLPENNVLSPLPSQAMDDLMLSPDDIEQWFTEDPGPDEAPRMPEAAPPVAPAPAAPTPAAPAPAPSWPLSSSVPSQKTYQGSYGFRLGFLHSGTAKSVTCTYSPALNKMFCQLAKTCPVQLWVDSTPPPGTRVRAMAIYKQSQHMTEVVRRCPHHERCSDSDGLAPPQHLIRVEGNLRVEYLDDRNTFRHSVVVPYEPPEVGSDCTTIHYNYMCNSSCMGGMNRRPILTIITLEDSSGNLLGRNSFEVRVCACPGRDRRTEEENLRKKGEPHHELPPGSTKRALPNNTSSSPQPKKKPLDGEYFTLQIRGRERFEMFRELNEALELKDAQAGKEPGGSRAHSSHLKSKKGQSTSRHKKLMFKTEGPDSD

C[N+]1(C)CCC(OC(=O)C(c2ccccc2)c2ccccc2)CC1
inactive: activation [1] -16.4% | Potency [2] | Potency [3] | Potency [4]

CSc1ccc(C(=O)c2[nH]c(=O)[nH]c2C)cc1
inactive: activation [1] -17.5% and -26.2% | Potency [2] | Potency [3] | Potency [4]

CNCC[C@H](Oc1ccc(C(F)(F)F)cc1)c1ccccc1
inactive: activation [1] -46.5% | Potency [2] | Potency [3] | Potency [4]

O=[N+]([O-])c1ccc(CSc2ncnc3c2ncn3[C@@H]2O[C@H](CO)[C@@H](O)[C@H]2O)cc1
inactive: activation [1] -20.8% | Potency [2] | Potency [3] | Potency [4]

O=C(O)CCC(=O)N1CCCC1C(=O)O (stereo not given)
inactive: activation [1] 8.81% | Potency [2] | Potency [3] | Potency [4]

COC(=O)[C@@H](N)Cc1ccc(O)c(O)c1
inactive: activation [1] 2.51% and -29.9% | Potency [2] | Potency [3] | Potency [4]

C[N+](C)(C)CCOC(N)=O
inactive: activation [1] -23.4% and -15.4% | Potency [2] | Potency [3] | Potency [4]

CN1[C@@H](CC(=O)c2ccccc2)CCC[C@H]1C[C@H](O)c1ccccc1
inactive: activation [1] 1.49% | Potency [2] | Potency [3] | Potency [4]

Nc1nc(SCc2ccc([N+](=O)[O-])cc2)c2ncn([C@@H]3O[C@H](CO)[C@@H](O)[C@H]3O)c2n1
inactive: activation [1] -3.28% | Potency [2] | Potency [3] | Potency [4]

CN(C)CCCN1c2ccccc2Sc2ccccc21
inactive: activation [1] 2.51% and 16.3% | Potency [2] | Potency [3] | Potency [4]

CC(=O)SC1CC2=CC(=O)CC[C@]2(C)C2CC[C@@]3(C)C(CC[C@@]34CCC(=O)O4)C12 (stereo not given in full)
inactive: activation [1] -47.2% | Potency [2] | Potency [3] | Potency [4]

CNCCCC1c2ccccc2C=Cc2ccccc21
inactive: activation [1] -1.67% and -3.36% | Potency [2] | Potency [3] | Potency [4]

CCCn1c(=O)c2c(ncn2C)n(CCC)c1=O
inactive: activation [1] -49.6% | Potency [2] | Potency [3] | Potency [4]

CCSC(=N)N
inactive: activation [1] -32.7% | Potency [2] | Potency [3] | Potency [4]

Cc1cc(NC2CCCCC2)nc(-n2nc(C)cc2C)n1
inactive: activation [1] -20.8% | Potency [2] | Potency [3] | Potency [4]

CN(C)CCOC(C)(c1ccccc1)c1ccccn1 (stereo not given)
inactive: activation [1] -7.21% | Potency [2] | Potency [3] | Potency [4]

O=C(O)CP(=O)(O)O
inactive: activation [1] -13% and 17.7% | Potency [2] | Potency [3] | Potency [4]

CCCCC[C@H](CC(=O)NO)C(=O)N[C@H](C(=O)N1CCC[C@H]1CO)C(C)C
inactive: activation [1] -6.85% | Potency [2] | Potency [3] | Potency [4]

NC[C@@H]1O[C@H](c2ccccc2)Cc2c1ccc(O)c2O
inactive: activation [1] 5.43% | Potency [2] | Potency [3] | Potency [4]

O=C(O)CN(CCN(CC(=O)O)CC(=O)O)CCN(CC(=O)O)CC(=O)O
inactive: activation [1] -33.2% | Potency [2] | Potency [3] | Potency [4]

CC1(C)CCC(NC(=O)[C@@H](N)CCC(=O)O)CC1
inactive: activation [1] -8.15% | Potency [2] | Potency [3] | Potency [4]

CC(C)(C=O)Cc1cc(C(C)(C)C)c(O)c(C(C)(C)C)c1
inactive: activation [1] -15.2% | Potency [2] | Potency [3] | Potency [4]

NCCCCN=C(N)N
inactive: activation [1] -3.8% | Potency [2] | Potency [3] | Potency [4]

COc1ccc2c(c1)CCC1C2CC[C@@]2(C)C1CC[C@@H]2NCCCCCCN1C(=O)CCC1=O (stereo not given in full)
inactive: activation [1] 10.7% | Potency [2] | Potency [3] | Potency [4]

Nc1nc(Nc2ccccc2)nc2c1ncn2[C@@H]1O[C@H](CO)[C@@H](O)[C@H]1O
inactive: activation [1] 8.56% | Potency [2] | Potency [3] | Potency [4]

CCCC(CCC)C(=O)OC1CC2CCC(C1)[N+]2(C)C (stereo not given)
inactive: activation [1] -17.7% | Potency [2] | Potency [3] | Potency [4]

OC[C@H]1NC[C@@H](O)[C@@H]1O
inactive: activation [1] 4.88% | Potency [2] | Potency [3] | Potency [4]

COc1ccc(-c2cc(=O)c3c(O)c(OC)c(OC)cc3o2)cc1O
inactive: activation [1] 37.1% | Potency [2] | Potency [3] | Potency [4]

O=C1C2C=CC=CC2=NC(=S)N1CCN1CCC(=C(c2ccc(F)cc2)c2ccc(F)cc2)CC1 (stereo not given)
inactive: activation [1] -39.4% | Potency [2] | Potency [3] | Potency [4]

N[C@@H](CCC(=O)N[C@H](CSN=O)C(=O)NCC(=O)O)C(=O)O
inactive: activation [1] -28.5% | Potency [2] | Potency [3] | Potency [4]
